Source: PubChem BioAssay
Rows were chosen to be rich in hits. Some 6.1% of all compounds tested hit in one or more screens of this group.
D1 agonist – Allosteric Agonists of the Human D1 Dopamine Receptor: qHTS; D(1A) dopamine receptor (Homo sapiens), P21728; HEK293 T-REx D1 cells, calcium flux, agonist mode; activation, % at 2 µM; 360,000 tested, 1% active; AID 504660, 2011; in the data active = activation above about 30%
Target sequence (P21728 whole entry, looked up): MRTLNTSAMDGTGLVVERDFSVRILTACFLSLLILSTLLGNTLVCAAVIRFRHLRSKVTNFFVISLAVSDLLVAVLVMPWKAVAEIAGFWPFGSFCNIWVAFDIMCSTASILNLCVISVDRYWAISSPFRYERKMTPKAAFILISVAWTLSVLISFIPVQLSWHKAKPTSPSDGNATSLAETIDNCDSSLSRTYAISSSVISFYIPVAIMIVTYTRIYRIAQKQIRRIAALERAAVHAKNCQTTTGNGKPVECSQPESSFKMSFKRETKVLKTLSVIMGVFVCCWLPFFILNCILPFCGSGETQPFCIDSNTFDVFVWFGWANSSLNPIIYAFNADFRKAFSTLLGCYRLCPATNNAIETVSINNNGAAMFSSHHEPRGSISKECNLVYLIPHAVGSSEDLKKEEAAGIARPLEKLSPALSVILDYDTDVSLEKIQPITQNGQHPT
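Tetracycline-induced HEK293 TREx D1 cells, force-coupled to calcium signalling, were dye-loaded with a no-wash calcium kit. Compound was pin-added after a 10 s baseline. Fluorescence was read kinetically at 1 cycle/s for 180 s, with calcium rises flagged as agonism.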
D1 PAM – Potentiators of Human D1 Dopamine Receptor: qHTS. potentiation, % at 10 µM. HEK293 TREx D1 cells, calcium flux, dopamine EC20 potentiation. 360,000 tested, 0.036% active; in the data active = potentiation above about 30%
D1 antag – Antagonist of Human D 1 Dopamine Receptor: qHTS. D(1A) dopamine receptor (Homo sapiens), P21728. HEK293 TREx D1 cells, calcium flux, dopamine EC80; stronger effect = lower value. activity change, negative = inhibition, % at 10 µM. 360,000 tested, 3.2% active. AID 504652, 2011; in the data active = activity change below about -30%
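Compound effects on dopamine-evoked calcium signalling were measured in tetracycline-induced HEK293 Trex D1 cells. Dopamine at EC80 followed a 180 s compound pre-read, and fluorescence was tracked kinetically for 180 s more.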
DRD3 agonist – qHTS of D3 Dopamine Receptor Agonist: qHTS | D3R DiscoveRx beta-arrestin cells, luminescence, 90 min | max activation, % | 410,000 tested, 0.58% active; in the data active = max activation above about 30%
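Agonist mode: compounds and dopamine controls were applied to plated cells for 90 min at 37 degrees C after an overnight attachment at 1500 cells/well. Luminescent read-out followed 30 - 60 minutes at room temperature with DiscoveRx detection reagent.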
ERG-DNA inh – qHTS for Small Molecule Inhibitors of the ERG Ets/DNA interaction | Transcriptional regulator ERG (Homo sapiens), P11308 | fluorescence polarization, His-ERG Ets domain / labelled DNA | Potency, µM (doses to about 76.9 µM), usual class: inhibitors | 370,000 tested, 0.028% active | AID 624246, 2012; active = well fitted inhibition curve with a large enough effect in the polarisation, with a control signal flat; inconclusive = small, poorly fitted or top-dose-only effect, or effect the other way, or a change in a side signal; inactive = no such curve, though single readings can be large or run the other way; the % refers to the polarisation;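 also: polarization taken with two DNA probes labelled with fluorescein and Texas red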
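His-tagged ERG Ets domain (1 uM in the protein solution; 300mM KCl, 50mM Tris-HCl, 1mM EDTA, 1mM DTT, pH 7.5) received compound, then a probe mix of 5 nM fluorescein-DNA and 100nM Texas-615-DNA. Fluorescence polarization was read for both dyes.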
D3 antag – qHTS of D3 Dopamine Receptor Antagonist: qHTS. D(3) dopamine receptor (Homo sapiens), P35462. D3R cells, DiscoveRx beta-arrestin luminescence, antagonist mode; stronger effect = lower value. max response, negative = inhibition, %. AID 652054, 2013. 360,000 tested, 2.5% active; in the data active = max response below about -50%; inconclusive = no clear call, values can overlap the other calls
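Cells plated overnight at 1500 cells/well, then exposed to library compounds with dopamine controls for 90 minutes at 37 degrees C. DiscoveRx reagent added for 30–60 minutes at room temperature; luminescence read, quantitative HTS format.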
Hits are given with their value; . = inactive; ? = inconclusive; / = no result shown.

SMILES | D1 agonist | D1 PAM | D1 antag | DRD3 agonist | ERG-DNA inh | D3 antag
Cc1ccc(S(=O)(=O)Nc2ccc(C(=O)NCc3ccncc3)cc2)cc1 | . | . | . | . | . | .
CCN1CCN(c2csc3ccc(F)cc3c2=O)CC1 | . | . | . | . | . | /
Cc1c(CN2CCCCC2C)c(=O)n(-c2ccccc2)n1C (stereo not given) | . | . | . | . | . | -58
O=C(O)CCC(=O)Nc1ccc(-c2csc(Nc3cccc4ccccc34)n2)cc1 | . | . | . | . | . | .
Cc1ccc(-n2nnnc2SCC(=O)Nc2cc(C)on2)c(C)c1 | . | . | . | . | . | .
CNC(=O)C(=O)NCC1OCCCN1S(=O)(=O)c1ccc(F)cc1C (stereo not given) | . | . | -54 | . | . | .
CSCC[C@H](NC(=O)Nc1ccccc1C)C(=O)O | . | . | . | . | . | .
CC1(C)C2CC[C@]3(C)C(CC=C4[C@@H]5C[C@](C)(CO)CC[C@]5(C(=O)O)CC[C@]43C)[C@@]2(C)CC[C@@H]1O (stereo not given in full) | / | / | / | . | . | .
Cc1cccc(S(=O)(=O)C(C#N)c2nc3ccccc3nc2N2CCCC2)c1 (stereo not given) | 34 | . | . | . | . | .
CCOC(=O)N1CCN(C2=C(NS(=O)(=O)c3ccc(C)cc3)C(=O)c3ccccc3C2=O)CC1 | . | . | . | . | . | ?
CCC1Nc2ncnc(N3CCN(c4ccccn4)CC3)c2N(Cc2ccc(Cl)cc2)C1=O (stereo not given) | . | . | . | . | . | -104
O=C(/C=C/c1ccc([N+](=O)[O-])cc1)NCCSc1ccccc1 | . | . | -30 | . | . | .
CC1CCN(S(=O)(=O)c2ccc(S(=O)(=O)N3CCN4CCCC4C3)cc2)CC1 (stereo not given) | . | . | . | / | / | /
Cc1cccc(N2CCN(C(=O)CC(NC(=O)c3ccccc3Cl)c3ccccc3)CC2)c1C (stereo not given) | . | . | . | . | . | .
O=C(CNC(=O)c1ccc(F)cc1)N/N=C/c1ccc(O)c([N+](=O)[O-])c1 | . | . | . | . | . | .
COc1ccc([C@H]2CC(=O)C=C(c3cc(C)ccc3F)C2)cc1 | . | . | . | . | . | .
COC(=O)C[C@@H]1CC[C@H](NC(=O)c2ccccc2)[C@@H](CO)O1 | / | / | / | . | / | .
COCCCNC(=O)c1ccc2nc3ccccc3c(=O)n2c1 | . | . | . | . | . | .
CC(Nc1nc(N2CCNCC2)nc2ccccc12)c1ccccc1 (stereo not given) | . | . | -54.1 | . | . | .
COC(=O)Cc1c(C)c2ccc(O)c(CN3CCCC(C)C3)c2oc1=O (stereo not given) | . | . | . | . | . | -54
COC(=O)c1ccc(COc2ccc(-c3nnn(CC(=O)NC(C)(C)C)n3)cc2)cc1 | . | . | . | . | . | .
COc1c(Cl)cc(C(=O)Nc2ccccc2C(=O)O)cc1Cl | . | . | -36.9 | . | / | .
CN=c1scc(-c2cccs2)n1/N=C/c1ccc(O)c(O)c1O | . | . | -89 | 170 | . | .
COc1ccc(-c2nnn(CC(=O)N(CCCN3CCOCC3)C(C(=O)NC3CCCC3)c3ccc(C)o3)n2)cc1 (stereo not given) | . | . | . | . | . | .
COc1cccc(N=Cc2ccc(O)cc2O)c1 | . | . | . | 34 | . | .
SMILES | D1 agonist | D1 PAM | D1 antag | DRD3 agonist | ERG-DNA inh | D3 antag
Fc1ccc(-c2nnc(CN3CCN(c4ccccn4)CC3)o2)cc1 | . | . | . | 80 | . | /
CC1=C(C(=O)N(C)C)CC(CC(=O)NC(c2ccccc2)c2ccccc2)C(=O)N1Cc1ccccc1 (stereo not given) | / | / | / | . | / | .
Cc1nn(-c2ccccc2)c(Cl)c1C(=O)NCC(C)c1ccccc1 (stereo not given) | . | . | . | . | . | .
CCOc1ccc(C2OC(=O)Cc3cc(OC)c(OC)cc32)cc1 (stereo not given) | . | . | -31.1 | . | / | .
CCN(CC)C(C)C(=O)Nc1c2c(cc3c1CCC3)CCC2 (stereo not given) | . | . | . | . | . | .
Cc1cc(C)n(CC(=O)NCc2ccccc2)c(=O)c1C#N | . | . | . | . | . | .
COC(=O)c1scc(S(=O)(=O)C(C)C)c1N/N=C(\C#N)C(=O)c1ccc(Cl)cc1 | . | . | . | . | . | .
Cc1cccc(C(=O)NCC2CCCO2)c1 (stereo not given) | . | . | . | . | . | -54
Cc1cccc(C(=O)N2CCN(c3ccc([N+](=O)[O-])c(N4CCOCC4)c3)CC2)c1 | . | . | -45 | . | . | ?
CCCCCCCCOC(=O)c1cc([N+](=O)[O-])c(Sc2ncnc3nc[nH]c23)c([N+](=O)[O-])c1 | / | / | / | . | / | -54.7
Cc1cc2oc3c(c(=O)c2cc1C)C(c1ccc(C(C)C)cc1)N(CCCN1CCOCC1)C3=O (stereo not given) | . | . | . | . | . | .
CCC(CC)=NNC(=O)c1ccccc1OCc1ccc(F)cc1 | . | . | . | . | . | .
CCOC(=O)N1CCC(Nc2c(NCCCOC)c(=O)c2=O)CC1 | . | . | -34.3 | . | . | .
COc1cc(OC)cc(C2=Cc3ccccc3C(CC(C)=O)N2c2ccc(C#CC3(O)CCCCC3)cc2)c1 (stereo not given) | / | / | / | . | / | .
COc1ccc(CCNc2ccncn2)cc1OC | . | . | . | 31 | . | .
COc1cccc(OCC(O)CN2CCN(c3ccccn3)CC2)c1 (stereo not given) | . | . | . | 34.7 | . | ?
NC1=NC(=Nc2ccc(Cl)cc2)c2ccccc21 | . | . | -41 | . | . | .
N#Cc1ccc(/C=C/C(=O)c2ccccc2)cc1 | . | . | . | . | . | -70
CC(=O)Nc1cc[n+](C(C)C(=O)c2ccccc2)cc1 (stereo not given) | . | . | . | . | . | ?
COc1cccc(CN2CCN(c3ncccn3)CC2)c1 | . | . | . | 35 | . | -59
C/C(=N\NC(=O)c1cc(C)nc2ccccc12)c1ccc([N+](=O)[O-])cc1 | . | . | . | . | . | .
COc1ccccc1/C=C/C(=O)c1ccc(Cl)cc1 | . | . | -36 | . | . | .
CCC(CO)Oc1cc(NC(=O)c2ccc([N+](=O)[O-])cc2)c2ncn(C(C)C)c2c1 (stereo not given) | / | / | / | . | ? | -61
O=[N+]([O-])c1ccc(NC(=S)NCc2ccc(F)cc2)cc1 | . | . | -35 | . | . | ?
